Experimental findings from PubChem BioAssay AID1053125 (Broad Institute, 2014) are described below.

Results with a measured potency or affinity are listed apart. Calls of active or inactive are those of the source.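 How the source made its calls: active means viability loss whose fitted half-maximal concentration is at most twice the top valid tested dose; inconclusive means flat curve with 30 to 70% loss, or poor fit; inactive means the rest.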

The nature of the experiment: viability loss in HepG2 liver cells – cell-based, ATP luminescence, cherry-pick, set 6, cytotoxicity control, dose response (AID 1053125). As to conditions: ATP luminescence (CellTiter-Glo), 72 h; series mostly up to 26 µM; activity change, negative = cytotoxicity: at the top concentration. On the technique in general: Cellular ATP, detected with luciferase, serves as a proxy for viable cell number.
For `C[C@H](NC(=O)c1nc[nH]c1C(=O)N[C@@H](Cc1ccccc1)C(=O)OC(C)(C)C)C(=O)OCc1ccccc1`, the “activity change, negative = cytotoxicity” value is 1.48% (inactive).

Consider `CCOCCCNC(=S)N1CCCN(c2nc3cc(C)c(C)cc3cc2C#N)CC1`, for which the “activity change, negative = cytotoxicity” value is 25.8% (inactive).

As for `CCOC(=O)c1c(C)n(C)c2ccc(OCC(O)CN3CCC(C)CC3)cc12` (centres undefined), the “activity change, negative = cytotoxicity” value is -5.75% (inactive).

With `Clc1cccc(CN2CCN(Cc3nc(CCc4ccccc4)no3)CC2)c1`, the “activity change, negative = cytotoxicity” value was -10.7% (inactive).

As to `Cc1cccn2c(=O)c(/C=C(\C#N)C(=O)NC3CCS(=O)(=O)C3)c(N3CCC(C(N)=O)CC3)nc12` (centres undefined), the “activity change, negative = cytotoxicity” value is -0.312% (inactive).

Take `O=C(C1=NN(c2ccccc2)C2C(=O)N(c3ccccc3)C(=O)C12)c1ccccc1` (centres undefined): the “activity change, negative = cytotoxicity” value is 16.3% (inactive).

Take `COC(=O)c1cc(=O)n(Cc2ccc3c(c2)OCO3)c(=Nc2ccc(F)c(Cl)c2)s1`: the “activity change, negative = cytotoxicity” value was -1.78% (inactive).

`Cc1nc2ccc(S(=O)(=O)Nc3ccc(-c4nc5cccnc5s4)cc3)cc2s1`: the “activity change, negative = cytotoxicity” value was 6.75% (inactive).

`CC1CCCCC1NC(=O)CN1C(=O)c2cccc(N)c2C1=O` (centres undefined): the “activity change, negative = cytotoxicity” value was -3.23% (inactive).

Take `COc1ccccc1N1CCN(C2CCC(C)CC2)CC1` (centres undefined): the “activity change, negative = cytotoxicity” value was -3.96% (inactive).

With `O=C(O)c1ccc(N/N=C/c2ccc(-c3ccccc3Cl)o2)cc1`, the “activity change, negative = cytotoxicity” value was -1.29% (inactive).

For the compound `CC(C)OCCCn1c(=N)c(C(N)=S)cc2c(=O)n3ccccc3nc21`, the “activity change, negative = cytotoxicity” value is -3.52% (inactive).

In the case of `CSc1ccc(Cn2c(C)c(C(=O)NCc3cccc(Cl)c3)sc2=O)cc1`, the “activity change, negative = cytotoxicity” value was -16% (inactive).

Regarding `Cc1cccn2c(=O)c3cc(C(=O)NCc4ccc(F)cc4)c(=N)n(CCCN4CCOCC4)c3nc12`, the “activity change, negative = cytotoxicity” value was -7.84% (inactive).

For the compound `COc1ccc(C(=O)c2sc3nc(-c4ccc(OC)cc4)ccc3c2N)cc1`, the “activity change, negative = cytotoxicity” value was -0.796% (inactive).

As to `C=CCn1c(=N)c(C#N)cc2c(=O)n3ccccc3nc21`, the “activity change, negative = cytotoxicity” value was -4.55% (inactive).

For the compound `CCOC(=O)c1c2ccc(OCC(=O)NN)cc2n2ccccc12`, the “activity change, negative = cytotoxicity” value was -9.3% (inactive).

Consider `O=C(Cc1csc(-c2ccccc2)n1)NCc1ccccc1F`, for which the “activity change, negative = cytotoxicity” value is 1.41% (inactive).

`CCOC(=O)c1oc2c(CN3CCN(CCO)CC3)c(O)c(CC)cc2c(=O)c1-c1nc2ccccc2s1`: the “activity change, negative = cytotoxicity” value is -18% (inactive).

For `Cn1cccc1/C=N/NC(=O)c1sc2cc(Cl)ccc2c1Cl`, the “activity change, negative = cytotoxicity” value was -8.71% (inactive).

Turning to `O=C(Cn1ccc([N+](=O)[O-])n1)N1CCCCCC1`, the “activity change, negative = cytotoxicity” value is -2.07% (inactive).

In the case of `CNNC(=S)NC1CC2CC1C1C=CCC21` (centres undefined), the “activity change, negative = cytotoxicity” value is -6.4% (inactive).

As to `CCN(c1ccccc1)S(=O)(=O)c1ccc(OC)c(NC(=O)CN(C)C)c1`, the “activity change, negative = cytotoxicity” value was -14.4% (inactive).

For the compound `N#Cc1c2ccc(OCC(N)=O)cc2n2ccccc12`, the “activity change, negative = cytotoxicity” value is -3.56% (inactive).

On to `Cc1cc(OC(=O)c2ccccc2Cl)ccc1N1C(=O)CCC1=O`, for which the “activity change, negative = cytotoxicity” value is 58.8% (inactive).

Turning to `CCCCN1C=C(C(=O)OC)C(c2ccccc2Cl)C(C(=O)OC)=C1`, the “activity change, negative = cytotoxicity” value is 11.9% (inactive).

Turning to `COC(=O)C1=CN(Cc2ccc(OC)c(OC)c2)C=C(C(=O)OC)C1c1cccc(F)c1`, the “activity change, negative = cytotoxicity” value was -1.56% (inactive).

On to `Cc1cc2c(C)cc(=O)oc2c2c1NCCC2`, for which the “activity change, negative = cytotoxicity” value was -2.33% (inactive).

As to `CCn1c2ccccc2c(=O)c2ccccc21`, the “activity change, negative = cytotoxicity” value was -12.7% (inactive).

Regarding `COc1ccc(Cn2nnnc2C(CC(C)C)N2CCC(C(N)=O)CC2)cc1` (centres undefined), the “activity change, negative = cytotoxicity” value was -8.56% (inactive).

On to `O=C(/C=C/c1ccccc1)C1=C(O)C(=O)N(CCO)C1c1ccc2c(c1)OCO2` (centres undefined), for which the “activity change, negative = cytotoxicity” value was -10.5% (inactive).

Regarding `COc1ccc(S(=O)(=O)N2CCCC2CNC(=O)C(=O)NC2CCCC2)cc1` (centres undefined), the “activity change, negative = cytotoxicity” value was -7.24% (inactive).

Take `Cc1cc(CNC(=O)c2ccc3c(c2)OCO3)c2ccccc2n1`: the “activity change, negative = cytotoxicity” value is -4.91% (inactive).

For the compound `O=C(CCCN1C(=O)CSc2ncccc21)N1CCN(Cc2ccccc2)CC1`, the “activity change, negative = cytotoxicity” value is -10.3% (inactive).
